Shown are actives, neighbours in structure and some others; about 1.7% of the full set was active somewhere.
PTHR1 ag = agonists of human PTHR1 parathyroid hormone receptor; hit rate 0.075% among 410,000; HEK293 GP2 PTHR1 cells, GloSensor cAMP luminescence, 1 h; Q03431; Potency, µM (titrated, usually from 115 µM), for inactives: at the highest dose activation, usual class: activators; also: nearly all actives have a fitted effect of over 55% in size
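HEK-293-derived GP2 cells expressing PTHR1 and a GloSensor cAMP reporter, 3,000/well, plated overnight, given luciferin plus IBMX (each 0.5 mM as added) for 1 h at 37 °C, then compound for 1 h at 37 °C. Luminescence was read after 15 min at room temperature.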
GLP-1R inv ag = acts as inverse agonist at human GLP-1 receptor; P43220; HEK293 GLP-1R CRE-luciferase, luminescence, 24 h; GLP-1R form is constitutively active; Potency, µM (doses to about 38.3 µM), for the others: at the highest dose activity change, negative = inhibition, usual class: inhibitors; hit rate 1.6% among 410,000; AID 624417; also: % is scaled to controls: 0 for no effect and ±100 for the full control effect; nearly all actives have a fitted effect of over 55% in size
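Inverse agonists were sought by their lowering of basal cAMP reporter luciferase output in HEK293 cells stably carrying constitutively active human GLP-1R, after 24 h compound treatment.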
HEK293 tox = cytotoxicity counter-screen for GLP-1 receptor inverse agonists. AID 624418. hit rate 0.13% among 410,000. Potency, µM (highest dose often 38.3 µM), inactives show top-dose activity change, negative = inhibition, hits mostly inhibitors. HEK293 cAMP-luciferase reporter cells, luminescence, 24 h;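 also: loss of luciferase light is scored as toxicity; % is scaled to controls: 0 for no effect and ±100 for the full control effect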
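MLSMR compounds, 24 hr on cells at 37 deg C/5% CO2; luminescence after luciferase reagent (12 min RT). Inhibition counted as the undesired cytotoxic outcome.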
GLP-1R agonist = GLP-1 receptor (human) agonism. P43220. HEK293 GLP-1R CRE-luciferase, luminescence, 4-6 h; cells express a hypersensitive GLP-1R form. Potency, µM (top dose mostly 45.6 µM), without a hit: at the top dose activation, hits mostly activators. hit rate 0.007% among 380,000. AID 624172; also: % of control where 0% means no effect
* marks the source's active call; other numbers are inactive results; i = inactive; ? = inconclusive; nt = not tested or not shown; [ ] = remark or other dose. Calls follow the shape of the dose curve; as a rule, active = well fitted curve in the direction sought with a large enough effect; inconclusive = small, poorly fitted or top-dose-only effect, or another doubt; inactive = no such curve, though single readings can be large; an effect the other way counts as inactive or inconclusive. Potency is read from the fitted curve at half-maximal effect.

SMILES	PTHR1 ag	GLP-1R inv ag	HEK293 tox	GLP-1R agonist
CCN(CC)S(=O)(=O)c1ccc2oc(SCc3ccc(F)cc3)nc2c1	-21.7%[57.5 µM]	11.2µM*	-0.8%	7.2%
CC(C)Cc1nc(N2CCN(C(=O)c3ccco3)CC2)c(C#N)c2c1CCCC2	-36.2%	8.91µM*	-26.4%	19.1%
O=C(NC1CCCC1)C(c1ccc(F)cc1)N(C(=O)Cc1cccs1)c1ccc2c(c1)OCCO2 (stereo not given)	i	0.0%	8.7%	2.1%
Oc1c(CN2CCc3ccccc3C2)cc(Cl)c2cccnc12	22.4µM*	?	?	-2.1%
CC(/C=N/NC(=O)Cn1nccc1C)=C\c1ccc(C(C)C)cc1	-5.9%	11.2µM*	-1.1%	13.1%
COC(=O)Cn1c(=N)n(CCN2CCCCC2)c2ccccc21	i	0.1%	-2.8%	-0.7%
OCc1cccc(-c2cnc3c(Nc4cccc(OC(F)(F)C(F)F)c4)nccn23)c1	-48.5%	12.6µM*	-19.1%	-21.8%
CCc1ccccc1Nc1cc(C(=O)NC(C)c2ccccc2)c2ccccc2n1 (stereo not given)	-1.3%	?	-14.7%	nt
CCOc1cc(CNCc2ccccc2)ccc1OCc1ccc(Cl)cc1	-25.9%	11.2µM*	?	11.9%
Cc1ccc(CN2CCCN(CC(=O)Nc3ccc(C)cc3C)S2(=O)=O)cc1	-20.8%	?	3.1%	nt
Cc1ccc2nc(-c3cccc(-c4cccc(Cl)c4)c3)c(NCc3ccccc3)n2c1	-6.6%	11.2µM*	0.1%	-13.5%
OCCCc1nc2ccccc2n1CCc1ccccc1	i	0.0%	-41.7%	6.3%
Cc1[nH]c2ccccc2c1C1(O)C(=O)N(C(C)C)c2ccccc21 (stereo not given)	3.9%	14.1%	1.9%	3.0%
Cc1cc(C(=O)COC(=O)c2ccc(O)cc2)c(C)n1CCc1ccc(F)cc1	-41.2%	?	-15.1%	7.9%
COc1ccc(CCn2c(C3CCCCC3)nc3c(c(=O)c4ccccc4n3C)c2=O)cc1	-28.5%	?	5.01µM*	8.1%
CCn1c(C(=O)N2CCC(C(=O)NCCc3ccc(OC)cc3OC)CC2)cc2sccc21	-79.1%	-9.5%	0.4%	nt
COc1ccc(NC(=O)CN(C)C(=O)c2cccc(S(=O)(=O)N3CC4(C)CC3CC(C)(C)C4)c2)cc1 (stereo not given)	-24.6%	11.2µM*	-22.3%	20.6%
CNc1ccccc1C(C)(C)c1cc(-c2cc(C)cc(C)c2)no1	i	?	12.0%	0.2%
COc1ccc(-c2csc(NC(=O)Cc3ccccc3F)n2)cc1OC	-35.7%	?	1.9%	18.1%
Fc1ccc(Cc2cn3cc(-c4ccccc4)nc3s2)cc1	-38.7%	5.62µM*	-6.9%	-4.7%
COc1cc(C2C(C#N)=C(N)N(Nc3ccccc3)C3=C2C(=O)CC(C)(C)C3)ccc1OCc1cccc(F)c1 (stereo not given)	i	5.62µM*	-7.4%	-13.5%
O=C(CSc1nc2ccccc2n1Cc1cccc(C(F)(F)F)c1)NCc1ccccc1	i	?	-15.0%	nt
O=C(/C=C/c1cn(-c2ccccc2)nc1-c1cccc(Cl)c1)N1CCN(c2ccccn2)CC1	-32.6%	7.08µM*	-8.8%	1.5%
CCOc1ccc(CCNc2ncnc3onc(-c4ccc(Cl)cc4)c23)cc1	-38.3%	-3.7%	-0.2%	nt
Cc1cccc(NC(=O)CN2C(=O)CC(c3ccccc3)Sc3ccccc32)c1 (stereo not given)	i	3.6%	4.9%	-8.6%
SMILES	PTHR1 ag	GLP-1R inv ag	HEK293 tox	GLP-1R agonist
Cc1cc(=O)[nH]c(SCC(=O)N2CCN(c3ccccc3)CC2)n1	-24.1%	6.5%	4.9%	nt
O=S1(=O)c2ccccc2N(Cc2ccccc2Cl)c2ccccc21	-9.6%	18.4%	6.6%	nt
Cc1ccc(C2=Nc3ccccc3NC(c3ccncc3)=N2)cc1	-28.8%	-3.8%	8.9%	nt
COc1ccccc1N1CCN(C(=O)c2ccc3[nH]c4c(c3c2)CCCC4)CC1	-71.8%	10µM*	3.7%	0.6%
CCOC(=O)c1cc(-c2cccs2)nc2c1c(C)nn2-c1ccccn1	-4.5%	?	3.55µM*	15.7%
COC(=O)c1[nH]c2ccccc2c1NC(=O)CN1CCN(c2cccc(OC)c2)C(C)C1 (stereo not given)	i	10µM*	-18.1%	6.8%
